From PubChem BioAssay AID1159580 (chemical genetic matrix, 2015)
In all, about 5,500 compounds went through this assay and about 2,000 (36%) were called active. About 18% were inconclusive and are not listed. No stated cut-off is given here; in the data, active means normalized growth mostly below about 0.91 (no sharp cut-off); inconclusive means no clear call, values can overlap the other calls; inactive means mostly above about 0.92. The list shows a part of the results.

Test: chemical genetic growth profiling, strain panel (AID 1159580);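 further: tested at 20 µM; growth read once vehicle control cultures reached saturation at 30 °C; 1 = growth at the plate median or of vehicle wells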
Details: S. cerevisiae deletion strains, growth OD

Measured: normalized growth

CC(=O)O[C@@H]1CC2C(C)(C)[C@H](O)CC[C@]2(C)C2CC[C@@]3(C)[C@H](c4ccoc4)OC(=O)[C@H]4O[C@]43[C@@]21C (stereo partly specified)
inactive: locus YAL013W, strain DEP1, stronger effect = lower value 1.01 | locus YBR021W, strain FUR4, stronger effect = lower value 0.971 | locus YBR229C, strain ROT2, stronger effect = lower value 0.996 | locus YCL029C, strain bik1, stronger effect = lower value 0.997 | locus YDL035C, strain GPR1, stronger effect = lower value 0.983 | locus YDL074C, strain BRE1, stronger effect = lower value 0.994 | locus YDL101C, strain DUN1, stronger effect = lower value 1.02 | locus YDL134C, strain PPH21, stronger effect = lower value 0.982 | locus YDL185W, strain tfp1, stronger effect = lower value 1.02 | locus YDL192W, strain arf1, stronger effect = lower value 0.999 | locus YDR101C, strain arx1, stronger effect = lower value 0.993 | locus YDR150W, strain NUM1, stronger effect = lower value 1 | locus YDR162C, strain NBP2, stronger effect = lower value 1.01 | locus YDR318W, strain mcm21, stronger effect = lower value 1.02 | locus YDR388W, stronger effect = lower value 1.01 | locus YDR502C, strain sam2, stronger effect = lower value 1.02 | locus YEL061C, strain CIN8, stronger effect = lower value 1.01 | locus YER110C, stronger effect = lower value 1.03 | locus YER155C, strain BEM2, stronger effect = lower value 1.01 | locus YER167W, strain BCK2, stronger effect = lower value 1.01 | locus YGL078C, strain dbp3, stronger effect = lower value 1.04 | locus YGL086W, strain mad1, stronger effect = lower value 1.02 | locus YGL248W, strain PDE1, stronger effect = lower value 1.02 | locus YGR078C, strain PAC10, stronger effect = lower value 1.05 | locus YGR135W, strain pre9, stronger effect = lower value 1.06 | locus YGR252W, strain gcn5, stronger effect = lower value 1.03 | locus YHR030C, strain SLT2, stronger effect = lower value 1.01 | locus YHR079C, strain IRE1 (second series), stronger effect = lower value 1.01 | locus YHR094C, strain hxt1, stronger effect = lower value 1.01 | locus YHR129C, strain ARP1, stronger effect = lower value 1 | locus YHR200W, strain rpn10, stronger effect = lower value 1.01 | locus YIL066C, strain RNR3, stronger effect = lower value 0.984 | locus YIL073C, strain SPO22, stronger effect = lower value 1.03 | locus YIL125W, strain kgd1, stronger effect = lower value 1.01 | locus YIR030C, strain dcg1, stronger effect = lower value 1.01 | locus YJL095W, strain BCK1, stronger effect = lower value 1.03 | locus YJL134W, strain LCB3, stronger effect = lower value 1.01 | locus YJL168C, strain set2, stronger effect = lower value 1.02 | locus YJL187C, strain SWE1 (second series), stronger effect = lower value 1.03 | locus YKL009W, strain mrt4, stronger effect = lower value 0.996 | locus YKL068W, stronger effect = lower value 0.996 | locus YKL085W, strain MDH1 (second series), stronger effect = lower value 1.01 | locus YKL085W, strain MDH1, stronger effect = lower value 1.01 | locus YKR001C, strain vps1, stronger effect = lower value 1.01 | locus YLR039C, strain RIC1, stronger effect = lower value 1.07 | locus YLR058C, strain SHM2, stronger effect = lower value 1.01 | locus YLR102C, strain apc9, stronger effect = lower value 1.01 | locus YLR262C, strain YPT6, stronger effect = lower value 1.13 | locus YLR268W, strain sec22, stronger effect = lower value 0.975 | locus YLR342W, strain FKS1 (second series), stronger effect = lower value 1.02 | locus YLR371W, strain rom2, stronger effect = lower value 1.01 | locus YLR418C, strain cdc73, stronger effect = lower value 1.02 | locus YML016C, strain PPZ1, stronger effect = lower value 1.01 | locus YML032C, strain rad52, stronger effect = lower value 0.978 | locus YML124C, strain tub3, stronger effect = lower value 1.02 | locus YMR078C, strain ctf18, stronger effect = lower value 1.01 | locus YMR223W, strain ubp8, stronger effect = lower value 1 | locus YMR307W, strain GAS1, stronger effect = lower value 1.09 | locus YNL067W, strain RPL9B, stronger effect = lower value 1.04 | locus YNL153C, strain GIM3, stronger effect = lower value 1.04 | locus YNL233W, strain BNI4, stronger effect = lower value 1.02 | locus YNL250W, strain rad50, stronger effect = lower value 1.04 | locus YNL271C, strain bni1, stronger effect = lower value 1.03 | locus YNL298W, strain CLA4, stronger effect = lower value 1.01 | locus YNL307C, strain MCK1, stronger effect = lower value 1.02 | locus YNR052C, strain pop2, stronger effect = lower value 1.04 | locus YOL006C, strain TOP1, stronger effect = lower value 1.01 | locus YOL012C, strain htz1 0.714 | locus YOL147C, strain pex11, stronger effect = lower value 1.01 | locus YOR061W, strain CKA2, stronger effect = lower value 1 | locus YOR069W, strain VPS5, stronger effect = lower value 1.01 | locus YOR136W, strain idh2, stronger effect = lower value 1.01 | locus YOR144C, strain elg1, stronger effect = lower value 1.01 | locus YOR184W, strain ser1, stronger effect = lower value 0.993 | locus YOR316C, strain cot1, stronger effect = lower value 1.02 | locus YPL241C, strain CIN2, stronger effect = lower value 1.01 | locus YPR119W, strain clb2, stronger effect = lower value 1.01 | locus YPR141C, strain kar3, stronger effect = lower value 1 | locus YPR163C, strain tif3, stronger effect = lower value 1.02 | locus YPR167C, strain met16, stronger effect = lower value 1.02 | strain wtn01, stronger effect = lower value 0.984
